Measurements: PubChem BioAssay
Values joined by “and” are separate entries in the source; they are usually repeats but may differ in a detail not shown here. Equal entries are not always repeated. Results filed as inconclusive are left out. For some assays here: Entries with a potency or affinity are not part of this list. Active and inactive are the calls of the source. Unless noted, how the calls were made is not given here.

Columns and labels:
[1] = test system: Aerobactin synthetase IucA (Klebsiella pneumoniae); test: inhibition of K. pneumoniae IucA enzyme – biochemical, Tocris library, absorbance (AID 1345561); conditions: purified IucA enzyme assay, absorbance (OD) read-out; stronger effect = lower value;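 tested at 8 µM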;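 further: 100% = enzyme without compound and 0% = no enzyme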
[2] = viability loss with induced miR-34 in A549 – imaging, A549 dox-inducible miR-34, nuclei and caspase counts, primary screen (AID 1347080;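 active means compounds whose cell count with miR-34 switched on is under 0.7 times the count with it off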); conditions: A549 miR-34 inducible, Hoechst nuclei count, 48 h
[3] = galactose survival enhancers in mitochondrial complex I cybrids – cell-based, galactose medium, ATP luminescence, primary screen (AID 1645843;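 active means z-score of at least 1.8 in each of two replicates, scored against plate mean and spread of sample wells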;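 further: positive z means more ATP and so rescue of galactose-driven cybrid death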); conditions: complex I mutant cybrid cells, 72 h, stronger effect = higher value
[4] = target: ATP-dependent translocase ABCB1 (Homo sapiens) (UniProt P08183); test: P-glycoprotein substrate transport blockade – cell-based (AID 377; in the data active means fluorescence slope change above about 50%); conditions: MDR1-expressing cells, fluorescent substrate accumulation slope; stronger effect = higher value; concentration not given here
[5] = blockers of polyQ-driven CASP3 activation – cell-based (AID 1583); conditions: polyglutamine-induced caspase-3 activation, cell assay; stronger effect = higher value;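 tested at 10 µM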
[6] = yeast 75Q aggregation reduction – 75Q-TubU reporter (AID 1593); conditions: Yeast 75Q polyglutamine aggregation reporter
[7] = restoration of touch response, mutant HTT neurons – whole organism, C. elegans mechanosensory neurons, N-terminal huntingtin (AID 1599); conditions: C. elegans polyQ-huntingtin mechanosensory neurons, stronger effect = higher value
[8] = blockers of cytochrome c efflux from mitochondria – biochemical, purified mitochondria (AID 1603); conditions: stronger effect = lower value;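 further: mouse liver mitochondria challenged with calcium chloride; signal normalized to the plate average as 100%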
[9] = polyglutamine aggregate formation blockers (AID 1604); conditions: polyglutamine-induced protein aggregation inhibition assay; stronger effect = higher value; tested at 2.5 µM
[10] = glutamate transport activators, MN-1 cells, MN-1 cell line (AID 1612); conditions: MN-1 motor neuron cells, stronger effect = higher value;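 further: tested at 1 µM final; 0% = mean of DMSO vehicle wells on each plate; positive means more glutamate uptake than control and negative means less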
[11] = GFP-Q80 aggregate reduction, neuronal-like cells, cell-based, NGF-treated PC12, GFPQ80 (AID 1614); conditions: PC12 NGF-treated GFP-polyQ80 inclusion reduction;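 further: lower means fewer inclusions and 0 means no inclusions at all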
[12] = 75Q-TubH aggregate inhibition, S. cerevisiae, yeast (AID 1616); conditions: S. cerevisiae 75Q-TubH polyglutamine aggregation suppression; stronger effect = higher value
[13] = compounds altering circadian rhythm period length – cell-based, LOPAC library, luminescence reporter (AID 2774); conditions: circadian reporter cells, at 7 µM, actives lie on both sides;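 further: values are relative to mean of DMSO wells on each plate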
[14] = compounds altering viability of human ES cells (AID 493140); conditions: human embryonic stem cell survival screen; stronger effect = higher value;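 further: cells exposed to compounds for four days before counting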
[15] = P. berghei load reduction in hepatocytes – cell-based, HepG2, luciferase luminescence, HepG2 viability, primary screen (AID 624349; in the data active means parasite load remaining mostly below about 12%, no sharp cut-off; inactive means mostly above about 10%;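 further: 100% = mean of DMSO negative control wells on the same plate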); conditions: P. berghei liver stage in HepG2, luciferase luminescence, concentration not given here; parasite load remaining: stronger effect = lower value; viability: measured here: HepG2 viability without parasites
[16] = MELAS cybrid and Rieske KO viability enhancers – cell-based, MELAS cybrids, Rieske KO mouse fibroblasts, CellTiter-Glo, primary screen (AID 1508586;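 active means mean z-score across replicates of 1.96 or higher in either the MELAS or the Rieske mutant cell line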;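 further: z relative to plate mean and SD of compound and empty wells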); conditions: low glucose
[17] = target: Mitogen-activated protein kinase 7 (Homo sapiens) (UniProt Q13164); test: Gal4-ERK5 driven luciferase induction – cell-based, HTS, primary screen (AID 1508626;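 active means luciferase signal above three times the same-plate solvent-only control wells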;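 further: luciferase driven by Gal4-ERK5 fusion binding five Gal4 sites before minimal TATA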); conditions: HeLa Gal4-ERK5 transactivation, 18 h, at 5 µM, stronger effect = higher value
[18] = test system: Aerobactin synthetase IucA (Klebsiella pneumoniae, hypervirulent); test: biochemical IucA inhibition screen of LOPAC library by absorbance (AID 1346212); conditions: IucA enzyme assay, absorbance (OD) readout; stronger effect = lower value;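 tested at 8 µM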;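 further: 100% = no compound wells and 0% = no enzyme wells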
[19] = stronger effect = lower value, cell number ratio, induced over uninduced
[20] = measured here: relative caspase fold change +Dox/-Dox
[21] = measured here: total cells with miR-34 induction, stronger effect = lower value
[22] = measured here: total cells without miR-34 induction

Chain of Mitogen-activated protein kinase 7 (Homo sapiens) (Q13164 whole entry, looked up, the tested form may be a part): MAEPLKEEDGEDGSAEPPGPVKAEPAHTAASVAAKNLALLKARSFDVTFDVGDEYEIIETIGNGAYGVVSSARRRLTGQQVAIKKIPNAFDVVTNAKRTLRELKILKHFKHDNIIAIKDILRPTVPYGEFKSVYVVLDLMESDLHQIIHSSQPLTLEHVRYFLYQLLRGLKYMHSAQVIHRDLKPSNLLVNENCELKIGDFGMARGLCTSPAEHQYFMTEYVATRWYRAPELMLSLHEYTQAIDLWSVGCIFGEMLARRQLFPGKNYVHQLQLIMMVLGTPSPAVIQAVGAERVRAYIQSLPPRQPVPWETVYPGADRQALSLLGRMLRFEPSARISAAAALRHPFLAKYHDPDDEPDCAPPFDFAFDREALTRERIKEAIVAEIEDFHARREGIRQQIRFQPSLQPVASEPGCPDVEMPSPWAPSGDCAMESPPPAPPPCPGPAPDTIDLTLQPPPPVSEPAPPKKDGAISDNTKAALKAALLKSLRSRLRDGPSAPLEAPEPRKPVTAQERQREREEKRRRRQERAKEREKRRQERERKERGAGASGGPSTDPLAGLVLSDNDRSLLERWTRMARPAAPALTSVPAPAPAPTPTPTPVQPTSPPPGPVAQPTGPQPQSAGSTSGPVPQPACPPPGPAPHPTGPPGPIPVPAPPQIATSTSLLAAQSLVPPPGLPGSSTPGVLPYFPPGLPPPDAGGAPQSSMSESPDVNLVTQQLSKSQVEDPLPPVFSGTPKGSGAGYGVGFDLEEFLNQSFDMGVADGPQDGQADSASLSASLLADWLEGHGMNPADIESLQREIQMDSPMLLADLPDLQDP
Chain of ATP-dependent translocase ABCB1 (Homo sapiens) (P08183 whole entry, looked up): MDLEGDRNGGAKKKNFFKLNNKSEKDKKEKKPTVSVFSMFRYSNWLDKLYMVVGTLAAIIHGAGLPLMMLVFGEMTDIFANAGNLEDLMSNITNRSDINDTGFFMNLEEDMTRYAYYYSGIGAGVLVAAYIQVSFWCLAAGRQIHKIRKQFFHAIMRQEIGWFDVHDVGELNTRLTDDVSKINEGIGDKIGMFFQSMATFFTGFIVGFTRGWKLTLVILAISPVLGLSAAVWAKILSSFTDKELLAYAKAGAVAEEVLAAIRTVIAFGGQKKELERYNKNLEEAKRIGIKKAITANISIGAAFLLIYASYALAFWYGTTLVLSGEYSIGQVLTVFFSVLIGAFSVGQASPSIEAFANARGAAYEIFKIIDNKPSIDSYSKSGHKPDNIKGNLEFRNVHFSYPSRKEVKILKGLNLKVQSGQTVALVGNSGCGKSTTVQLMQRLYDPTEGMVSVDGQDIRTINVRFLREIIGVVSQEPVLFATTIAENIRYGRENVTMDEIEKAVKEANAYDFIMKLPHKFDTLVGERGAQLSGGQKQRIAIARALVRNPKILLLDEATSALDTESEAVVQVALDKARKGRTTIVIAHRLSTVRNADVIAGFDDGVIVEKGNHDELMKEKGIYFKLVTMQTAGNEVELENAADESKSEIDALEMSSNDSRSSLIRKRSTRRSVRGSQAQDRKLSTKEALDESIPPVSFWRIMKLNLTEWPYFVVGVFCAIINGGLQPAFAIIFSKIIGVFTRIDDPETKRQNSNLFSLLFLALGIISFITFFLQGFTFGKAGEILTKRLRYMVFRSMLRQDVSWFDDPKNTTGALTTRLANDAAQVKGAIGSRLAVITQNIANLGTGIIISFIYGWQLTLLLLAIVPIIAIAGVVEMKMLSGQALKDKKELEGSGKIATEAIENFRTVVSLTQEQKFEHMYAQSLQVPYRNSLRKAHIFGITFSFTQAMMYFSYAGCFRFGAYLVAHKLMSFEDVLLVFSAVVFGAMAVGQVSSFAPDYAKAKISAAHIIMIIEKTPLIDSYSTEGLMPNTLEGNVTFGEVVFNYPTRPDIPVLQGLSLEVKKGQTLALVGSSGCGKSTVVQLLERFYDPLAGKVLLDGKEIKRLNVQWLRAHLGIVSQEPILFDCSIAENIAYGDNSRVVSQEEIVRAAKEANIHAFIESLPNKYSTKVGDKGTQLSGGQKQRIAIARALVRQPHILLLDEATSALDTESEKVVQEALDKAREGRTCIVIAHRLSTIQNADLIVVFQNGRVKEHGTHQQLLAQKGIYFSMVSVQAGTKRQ

Compound: OC12C3C4CC5C6C4C1C6C(C53)N2CCc1cccc(F)c1 (configuration not stated)
- remaining activity [1]: 98.4% (inactive)
- fold change [2, 19]: 0.838 (inactive)
- fold change [2, 20]: 1.86
- cell count [2, 21]: 7940
- cell count [2, 22]: 9480
- z-score [3]: 0.295 (inactive)

Compound: CC(C)CC(N)C1(c2ccc(Cl)cc2)CCC1 (configuration not stated)
- remaining activity [1]: 120% (inactive)
- fold change ([2]; stronger effect = lower value): 1.01 (inactive)
- fold change [2, 20]: 1.15
- cell count [2, 21]: 7820
- cell count [2, 22]: 7770
- z-score [3]: -0.615 (inactive)

Compound: CN1CCc2cc3c(cc2[C@H]1[C@@H]1OC(=O)c2c1ccc1c2OCO1)OCO3
- fluorescence slope change [4]: 0.5% (inactive)
- inhibition [5]: -6.49%
- score [6]: 1.32
- rescue above control [7]: 3.46
- cytochrome c release ratio [8]: 0.82
- inhibition of aggregation [9]: 59.1%
- glutamate uptake change [10]: 4.35%
- inclusion score [11]: 1.5
- aggregation suppression score [12]: 0.931
- period change [13]: 0.03 h (inactive)
- survival [14]: 5.92 (inactive)
- parasite load remaining [15]: 65% (inactive) and 87.6% (inactive)
- viability [15]: 109% and 77.4%
- remaining activity [1]: 114% (inactive)
- fold change ([2]; stronger effect = lower value): 0.865 (inactive) and 0.821 (inactive) and 0.983 (inactive)
- fold change [2, 20]: 1.2 and 0.761 and 1.26
- cell count [2, 21]: 9130 and 8360 and 9120
- cell count [2, 22]: 10600 and 10200 and 9280
- z-score ([16]; MELAS cybrid survival, CellTiter-Glo 48 h, stronger effect = higher value): -0.206 (inactive)
- z-score ([16]; Rieske KO mouse fibroblast survival, CellTiter-Glo 72 h): -0.158
- luciferase signal [17]: 44 AU (inactive)
- z-score [3]: 0.335 (inactive)

Compound: CCNC(=O)[C@H]1O[C@@H](n2cnc3c(N)ncnc32)[C@H](O)[C@@H]1O
- remaining activity [1]: 122% (inactive)
- remaining activity [18]: 120% (inactive)
- fold change [2, 19]: 0.978 (inactive)
- fold change [2, 20]: 0.831
- cell count [2, 21]: 8940
- cell count [2, 22]: 9140
- z-score [3]: -0.23 (inactive)

Compound: N[C@]1(C(=O)O)CC[C@@H](C(=O)O)C1 (racemic)
- remaining activity [1]: 103% (inactive)
- fold change [2, 19]: 0.971 (inactive)
- fold change [2, 20]: 0.73
- cell count [2, 21]: 7990
- cell count [2, 22]: 8230
- z-score [3]: 0.095 (inactive)

Compound: C=C(C)[C@@H]1CCC(C)=C[C@H]1c1c(OC)cc(C)cc1OC
- remaining activity [1]: 106% (inactive)
- fold change [2, 19]: 0.943 (inactive) and 0.926 (inactive)
- fold change [2, 20]: 0.715 and 0.958
- cell count [2, 21]: 5230 and 8980
- cell count [2, 22]: 5540 and 9700
- z-score [3]: -0.105 (inactive)

Compound: O=Cc1cn(Cc2ccc(Cl)cc2)c2ccccc12
- remaining activity [1]: 119% (inactive)
- fold change [2, 19]: 0.901 (inactive)
- fold change [2, 20]: 1.34
- cell count [2, 21]: 4020
- cell count [2, 22]: 4470
- z-score [3]: -0.645 (inactive)

Compound: Ic1cncc(OC[C@@H]2CCN2)c1
- remaining activity [1]: 118% (inactive)
- fold change [2, 19]: 0.934 (inactive)
- fold change [2, 20]: 0.549
- cell count [2, 21]: 9660
- cell count [2, 22]: 10300
- z-score [3]: -0.135 (inactive)

Compound: C=CCN1C[C@H](C)N([C@H](c2ccc(C(=O)N(CC)CC)cc2)c2cccc(O)c2)C[C@H]1C
- remaining activity [1]: 99.4% (inactive)
- fold change [2, 19]: 0.929 (inactive)
- fold change [2, 20]: 0.728
- cell count [2, 21]: 8160
- cell count [2, 22]: 8780
- z-score [3]: -0.17 (inactive)

Compound: CCCCCCC[n+]1ccc(-c2cc[n+](CCCCCCC)cc2)cc1
- remaining activity [1]: 77% (inactive)
- fold change [2, 19]: 1.13 (inactive)
- fold change [2, 20]: 1.23
- cell count [2, 21]: 1940
- cell count [2, 22]: 1710
- z-score [3]: -1.1 (inactive)

Compound: Cc1[nH]c2ccc(Cl)cc2c1C1=CCNCC1
- remaining activity [1]: 103% (inactive)
- fold change [2, 19]: 0.919 (inactive)
- fold change [2, 20]: 1.4
- cell count [2, 21]: 7850
- cell count [2, 22]: 8550
- z-score [3]: -0.42 (inactive)

Compound: C[C@@H]1O[C@@H](O[C@@H]2C[C@@H](O)[C@]3(CO)[C@H]4[C@H](O)C[C@]5(C)[C@@H](C6=CC(=O)OC6)CC[C@]5(O)[C@@H]4CC[C@]3(O)C2)[C@H](O)[C@H](O)[C@H]1O
- remaining activity [1]: 107% (inactive)
- fold change [2, 19]: 0.807 (inactive)
- fold change [2, 20]: 1.91
- cell count [2, 21]: 346
- cell count [2, 22]: 430
- z-score [3]: -0.765 (inactive)

Compound: CC(C)n1cnc2c(C(=O)N[C@H]3CN4CCC3CC4)cc(Cl)cc21
- remaining activity [1]: 102% (inactive)
- fold change [2, 19]: 0.928 (inactive)
- fold change [2, 20]: 0.88
- cell count [2, 21]: 8010
- cell count [2, 22]: 8630
- z-score [3]: 2.03 (inactive)

Compound: Clc1ccc(C2=CCCC3CCC2N3)cn1 (configuration not stated)
- remaining activity [1]: 101% (inactive)
- fold change [2, 19]: 0.907 (inactive)
- fold change [2, 20]: 0.911
- cell count [2, 21]: 9190
- cell count [2, 22]: 10100
- z-score [3]: 0.365 (inactive)

Compound: O=C1Nc2ccccc2C2(CCN(CCc3ccc(C(F)(F)F)cc3)CC2)O1
- remaining activity [1]: 102% (inactive)
- fold change [2, 19]: 1.06 (inactive)
- fold change [2, 20]: 0.675
- cell count [2, 21]: 4790
- cell count [2, 22]: 4500
- z-score [3]: -0.66 (inactive)

Compound: c1cc(Cc2cnc[nH]2)ccn1
- remaining activity [1]: 105% (inactive)
- fold change [2, 19]: 0.985 (inactive)
- fold change [2, 20]: 1.35
- cell count [2, 21]: 9560
- cell count [2, 22]: 9710
- z-score [3]: -0.25 (inactive)

Compound: c1ccc(C2CNCc3ccccc32)cc1 (configuration not stated)
- remaining activity [1]: 117% (inactive)
- fold change [2, 19]: 0.949 (inactive)
- fold change [2, 20]: 0.998
- cell count [2, 21]: 8070
- cell count [2, 22]: 8500
- z-score [3]: -0.455 (inactive)

Compound: O=C(O)Cc1cccnc1C(=O)O
- remaining activity [1]: 108% (inactive)
- fold change [2, 19]: 0.98 (inactive)
- fold change [2, 20]: 0.669
- cell count [2, 21]: 8790
- cell count [2, 22]: 8970
- z-score [3]: 0.32 (inactive)

Compound: NCC(CS(=O)(=O)O)c1ccc(Cl)cc1 (configuration not stated)
- remaining activity [1]: 108% (inactive)
- fold change [2, 19]: 0.961 (inactive)
- fold change [2, 20]: 1.04
- cell count [2, 21]: 9200
- cell count [2, 22]: 9570
- z-score [3]: 0.475 (inactive)

Compound: COc1cc2c(cc1O)C(CCc1ccc(Cl)cc1)N(C)CC2 (configuration not stated)
- remaining activity [1]: 109% (inactive)
- fold change [2, 19]: 0.951 (inactive)
- fold change [2, 20]: 1.1
- cell count [2, 21]: 7110
- cell count [2, 22]: 7480
- z-score [3]: -0.615 (inactive)
